# Measurements taken from article PMC7862700, “An all-to-all approach to the identification of sequence-specific readers for epigenetic DNA modifications on cytosine”.
# Experiments:
# Assay in all cases: DAPPL (digital affinity profiling via proximity ligation, sequencing); 10 mM Tris-HCl pH 7.5, 50 mM NaCl, 1 mM DTT, 4% glycerol, room temperature, 30 min; GST-TFs on glutathione beads, 16-mer random dsDNA library, 0.1% formaldehyde crosslink after washing; high values mean tight binding
# Conditions in all cases: protein: recombinant; tags: N-terminal GST; dsDNA, one strand shown
# [1] = target: T1, FLI1 (Homo sapiens, UniProt Q01543 1-452)
# T1 sequence: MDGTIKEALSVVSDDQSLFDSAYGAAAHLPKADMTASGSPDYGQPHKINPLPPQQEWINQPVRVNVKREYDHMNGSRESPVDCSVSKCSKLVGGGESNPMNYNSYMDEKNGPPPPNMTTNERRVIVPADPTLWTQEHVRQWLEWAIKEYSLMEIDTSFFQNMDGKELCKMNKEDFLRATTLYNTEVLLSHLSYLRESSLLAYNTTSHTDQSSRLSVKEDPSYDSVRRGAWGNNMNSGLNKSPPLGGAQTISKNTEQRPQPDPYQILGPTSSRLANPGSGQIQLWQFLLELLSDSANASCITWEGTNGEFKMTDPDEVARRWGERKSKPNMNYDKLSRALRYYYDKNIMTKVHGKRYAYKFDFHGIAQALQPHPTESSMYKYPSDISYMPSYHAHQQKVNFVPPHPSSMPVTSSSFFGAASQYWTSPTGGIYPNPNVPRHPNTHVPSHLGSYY
# Summary of the method: (§1)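 Sequencing on an Illumina NextSeq500 followed washing, crosslinking with 0.1% formaldehyde, proximity ligation (BsaI/T4 ligase, 1 h, 37 °C) and PCR amplification of pools that had been incubated for 30 min at room temperature with 200 nmole of a random double-stranded 16-mer DNA library in Tris/NaCl/DTT/glycerol buffer. Each pool held DNA-barcoded human transcription factors, expressed in yeast as GST fusions and captured on glutathione beads, plus a tag-only sample. Binding signal is a hexamer's read frequency for a factor divided by its frequency in the tag-only sample.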
# [2] = target: T2, ELK1 (Homo sapiens, UniProt P19419 1-428)
# T2 sequence: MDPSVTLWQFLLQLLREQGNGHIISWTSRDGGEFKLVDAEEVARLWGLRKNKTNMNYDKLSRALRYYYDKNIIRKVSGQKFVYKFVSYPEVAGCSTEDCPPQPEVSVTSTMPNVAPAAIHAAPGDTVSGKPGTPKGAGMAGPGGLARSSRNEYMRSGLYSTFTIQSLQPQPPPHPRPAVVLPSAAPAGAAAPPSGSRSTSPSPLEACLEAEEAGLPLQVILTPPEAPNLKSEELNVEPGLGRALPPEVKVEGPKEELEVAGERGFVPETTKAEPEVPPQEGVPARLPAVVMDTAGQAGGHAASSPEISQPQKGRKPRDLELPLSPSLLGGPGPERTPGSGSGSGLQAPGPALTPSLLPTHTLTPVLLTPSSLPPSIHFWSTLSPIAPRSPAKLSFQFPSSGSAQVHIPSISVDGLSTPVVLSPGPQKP
# Summary of the method: as §1
# [3] = target: T3, GABPA (Homo sapiens, UniProt Q06546 1-454)
# T3 sequence: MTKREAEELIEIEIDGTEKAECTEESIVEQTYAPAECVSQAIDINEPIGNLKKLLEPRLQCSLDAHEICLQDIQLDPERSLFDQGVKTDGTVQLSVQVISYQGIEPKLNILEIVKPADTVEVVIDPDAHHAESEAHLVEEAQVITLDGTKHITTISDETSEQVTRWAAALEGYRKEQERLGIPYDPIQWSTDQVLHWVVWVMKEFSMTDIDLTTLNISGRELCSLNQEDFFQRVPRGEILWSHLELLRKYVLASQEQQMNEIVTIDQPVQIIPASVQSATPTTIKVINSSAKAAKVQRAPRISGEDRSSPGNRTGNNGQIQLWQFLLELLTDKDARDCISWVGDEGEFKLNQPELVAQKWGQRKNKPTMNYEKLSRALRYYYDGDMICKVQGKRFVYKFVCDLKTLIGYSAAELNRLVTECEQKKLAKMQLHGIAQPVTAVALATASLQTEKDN
# Summary of the method: as §1
# [4] = target: T4, ERG (Homo sapiens, UniProt P11308 1-479)
# T4 sequence: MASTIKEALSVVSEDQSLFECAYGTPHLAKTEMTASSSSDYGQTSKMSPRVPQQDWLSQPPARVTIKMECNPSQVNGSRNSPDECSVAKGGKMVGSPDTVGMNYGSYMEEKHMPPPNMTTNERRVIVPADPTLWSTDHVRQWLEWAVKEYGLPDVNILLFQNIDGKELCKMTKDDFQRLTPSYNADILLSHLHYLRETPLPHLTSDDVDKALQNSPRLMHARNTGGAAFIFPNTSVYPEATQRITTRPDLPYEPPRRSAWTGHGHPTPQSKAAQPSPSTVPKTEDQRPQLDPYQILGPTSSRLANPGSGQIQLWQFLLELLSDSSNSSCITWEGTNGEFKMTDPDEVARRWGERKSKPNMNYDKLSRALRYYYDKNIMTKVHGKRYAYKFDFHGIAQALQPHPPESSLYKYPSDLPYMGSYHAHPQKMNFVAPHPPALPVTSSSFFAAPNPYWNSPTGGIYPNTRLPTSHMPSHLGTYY
# Summary of the method: as §1
# [5] = target: ELF1 (Homo sapiens, UniProt P32519 1-619)
# Summary of the method: as §1
# [6] = target: T5, EHF (Homo sapiens, UniProt Q9NZC4 1-300)
# T5 sequence: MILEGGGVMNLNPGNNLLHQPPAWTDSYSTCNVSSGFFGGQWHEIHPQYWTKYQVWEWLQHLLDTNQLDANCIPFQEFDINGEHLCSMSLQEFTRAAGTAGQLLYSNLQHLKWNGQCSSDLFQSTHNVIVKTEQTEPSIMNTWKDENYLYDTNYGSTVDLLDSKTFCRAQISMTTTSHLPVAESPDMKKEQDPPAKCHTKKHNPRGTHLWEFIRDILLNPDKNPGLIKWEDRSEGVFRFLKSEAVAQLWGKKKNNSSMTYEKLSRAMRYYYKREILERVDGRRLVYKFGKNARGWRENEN
# Summary of the method: as §1
# [7] = target: SPI1 (Homo sapiens, UniProt P17947 1-270)
# Summary of the method: as §1
# [8] = target: SPIB (Homo sapiens, UniProt Q01892 1-262)
# Summary of the method: as §1
# [9] = target: T6, ELK3 (Homo sapiens, UniProt P41970 1-407)
# T6 sequence: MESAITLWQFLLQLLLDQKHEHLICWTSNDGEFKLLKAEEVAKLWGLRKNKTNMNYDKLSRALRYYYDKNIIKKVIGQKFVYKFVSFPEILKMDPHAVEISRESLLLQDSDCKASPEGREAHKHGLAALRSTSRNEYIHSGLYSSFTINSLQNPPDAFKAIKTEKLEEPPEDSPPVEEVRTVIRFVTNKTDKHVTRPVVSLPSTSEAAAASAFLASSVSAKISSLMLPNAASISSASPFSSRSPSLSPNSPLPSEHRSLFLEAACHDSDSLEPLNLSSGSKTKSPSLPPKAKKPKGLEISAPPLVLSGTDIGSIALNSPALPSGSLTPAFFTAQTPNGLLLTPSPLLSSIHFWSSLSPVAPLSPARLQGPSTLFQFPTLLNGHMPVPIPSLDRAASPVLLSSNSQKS
# Summary of the method: as §1
# Chain of SPIB (Q01892 whole entry): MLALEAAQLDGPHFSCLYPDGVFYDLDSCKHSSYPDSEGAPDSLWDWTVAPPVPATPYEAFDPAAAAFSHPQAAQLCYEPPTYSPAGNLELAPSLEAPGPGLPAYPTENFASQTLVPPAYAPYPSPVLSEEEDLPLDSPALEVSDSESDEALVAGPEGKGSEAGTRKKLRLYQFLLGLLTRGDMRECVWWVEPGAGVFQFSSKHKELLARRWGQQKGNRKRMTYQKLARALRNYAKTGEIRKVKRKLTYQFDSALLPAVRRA
# Chain of ELF1 (P32519 whole entry): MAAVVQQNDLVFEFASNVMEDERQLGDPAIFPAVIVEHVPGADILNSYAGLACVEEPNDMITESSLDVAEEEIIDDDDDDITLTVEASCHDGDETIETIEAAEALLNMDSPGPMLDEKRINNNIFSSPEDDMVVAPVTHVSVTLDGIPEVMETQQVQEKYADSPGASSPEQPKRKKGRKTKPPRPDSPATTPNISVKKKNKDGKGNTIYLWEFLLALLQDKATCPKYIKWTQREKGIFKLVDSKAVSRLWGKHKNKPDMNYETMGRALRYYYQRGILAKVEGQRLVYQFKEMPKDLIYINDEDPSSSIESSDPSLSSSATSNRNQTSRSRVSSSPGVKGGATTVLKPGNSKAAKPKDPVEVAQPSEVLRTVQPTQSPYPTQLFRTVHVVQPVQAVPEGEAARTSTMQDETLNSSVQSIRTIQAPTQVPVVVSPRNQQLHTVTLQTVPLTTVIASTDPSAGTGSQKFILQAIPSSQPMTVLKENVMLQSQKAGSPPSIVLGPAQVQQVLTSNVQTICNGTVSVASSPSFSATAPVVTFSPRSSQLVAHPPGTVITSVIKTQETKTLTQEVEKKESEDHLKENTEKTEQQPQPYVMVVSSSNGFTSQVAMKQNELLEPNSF
Sequence,binding signal [1],binding signal [2],binding signal [3],binding signal [4],binding signal [5],binding signal [6],binding signal [7],binding signal [8],binding signal [9]
TCCACA,"1.3 fold enrichment (6-mer frequency, TF over GST control)","1.27 fold enrichment (6-mer frequency, TF over GST control)","1.26 fold enrichment (6-mer frequency, TF over GST control)","1.19 fold enrichment (6-mer frequency, TF over GST control)","1.23 fold enrichment (6-mer frequency, TF over GST control)","1.25 fold enrichment (6-mer frequency, TF over GST control)","1.28 fold enrichment (6-mer frequency, TF over GST control)","1.14 fold enrichment (6-mer frequency, TF over GST control)","1.35 fold enrichment (6-mer frequency, TF over GST control)"
TGCTAG,"1.11 fold enrichment (6-mer frequency, TF over GST control)","1.08 fold enrichment (6-mer frequency, TF over GST control)","1.08 fold enrichment (6-mer frequency, TF over GST control)","1.11 fold enrichment (6-mer frequency, TF over GST control)","1.16 fold enrichment (6-mer frequency, TF over GST control)","1.1 fold enrichment (6-mer frequency, TF over GST control)","1.2 fold enrichment (6-mer frequency, TF over GST control)","1.19 fold enrichment (6-mer frequency, TF over GST control)","1.03 fold enrichment (6-mer frequency, TF over GST control)"
TGTTAT,"1.37 fold enrichment (6-mer frequency, TF over GST control)","1.27 fold enrichment (6-mer frequency, TF over GST control)","1.36 fold enrichment (6-mer frequency, TF over GST control)","1.41 fold enrichment (6-mer frequency, TF over GST control)","1.29 fold enrichment (6-mer frequency, TF over GST control)","1.35 fold enrichment (6-mer frequency, TF over GST control)","1.38 fold enrichment (6-mer frequency, TF over GST control)","1.31 fold enrichment (6-mer frequency, TF over GST control)","1.24 fold enrichment (6-mer frequency, TF over GST control)"
AATAAA,"1.2 fold enrichment (6-mer frequency, TF over GST control)","1.2 fold enrichment (6-mer frequency, TF over GST control)","1.27 fold enrichment (6-mer frequency, TF over GST control)","1.21 fold enrichment (6-mer frequency, TF over GST control)","1.27 fold enrichment (6-mer frequency, TF over GST control)","1.25 fold enrichment (6-mer frequency, TF over GST control)","1.32 fold enrichment (6-mer frequency, TF over GST control)","1.26 fold enrichment (6-mer frequency, TF over GST control)","1.27 fold enrichment (6-mer frequency, TF over GST control)"
TAATCA,"1.17 fold enrichment (6-mer frequency, TF over GST control)","1.14 fold enrichment (6-mer frequency, TF over GST control)","1.25 fold enrichment (6-mer frequency, TF over GST control)","1.07 fold enrichment (6-mer frequency, TF over GST control)","1.16 fold enrichment (6-mer frequency, TF over GST control)","1.08 fold enrichment (6-mer frequency, TF over GST control)","1.07 fold enrichment (6-mer frequency, TF over GST control)","1.16 fold enrichment (6-mer frequency, TF over GST control)","1.09 fold enrichment (6-mer frequency, TF over GST control)"
AAACCT,"1.15 fold enrichment (6-mer frequency, TF over GST control)","1.01 fold enrichment (6-mer frequency, TF over GST control)","1.17 fold enrichment (6-mer frequency, TF over GST control)","1.12 fold enrichment (6-mer frequency, TF over GST control)","1.19 fold enrichment (6-mer frequency, TF over GST control)","1.16 fold enrichment (6-mer frequency, TF over GST control)","1.18 fold enrichment (6-mer frequency, TF over GST control)","1.11 fold enrichment (6-mer frequency, TF over GST control)","1.15 fold enrichment (6-mer frequency, TF over GST control)"
ATTATG,"1.3 fold enrichment (6-mer frequency, TF over GST control)","1.18 fold enrichment (6-mer frequency, TF over GST control)","1.16 fold enrichment (6-mer frequency, TF over GST control)","1.2 fold enrichment (6-mer frequency, TF over GST control)","1.2 fold enrichment (6-mer frequency, TF over GST control)","1.25 fold enrichment (6-mer frequency, TF over GST control)","1.25 fold enrichment (6-mer frequency, TF over GST control)","1.25 fold enrichment (6-mer frequency, TF over GST control)","1.17 fold enrichment (6-mer frequency, TF over GST control)"
AAGATT,"1.1 fold enrichment (6-mer frequency, TF over GST control)","1.17 fold enrichment (6-mer frequency, TF over GST control)","1.18 fold enrichment (6-mer frequency, TF over GST control)","1.17 fold enrichment (6-mer frequency, TF over GST control)","1.19 fold enrichment (6-mer frequency, TF over GST control)","1.16 fold enrichment (6-mer frequency, TF over GST control)","1.12 fold enrichment (6-mer frequency, TF over GST control)","1.16 fold enrichment (6-mer frequency, TF over GST control)","1.04 fold enrichment (6-mer frequency, TF over GST control)"
